Molecules are shown by their SMILES. Inconclusive results are not listed. Calls of active or inactive are those of the source. Calls follow the shape of the dose curve; as a rule, active = well fitted inhibition curve with a large enough effect; inconclusive = small, poorly fitted or top-dose-only effect, or effect the other way; inactive = flat fitted curve, though single readings scatter.
% is scaled to controls: 0 for no effect and ±100 for the full control effect.

Sequence of ATP-dependent 6-phosphofructokinase (Trypanosoma brucei brucei) (O15648 whole entry, looked up): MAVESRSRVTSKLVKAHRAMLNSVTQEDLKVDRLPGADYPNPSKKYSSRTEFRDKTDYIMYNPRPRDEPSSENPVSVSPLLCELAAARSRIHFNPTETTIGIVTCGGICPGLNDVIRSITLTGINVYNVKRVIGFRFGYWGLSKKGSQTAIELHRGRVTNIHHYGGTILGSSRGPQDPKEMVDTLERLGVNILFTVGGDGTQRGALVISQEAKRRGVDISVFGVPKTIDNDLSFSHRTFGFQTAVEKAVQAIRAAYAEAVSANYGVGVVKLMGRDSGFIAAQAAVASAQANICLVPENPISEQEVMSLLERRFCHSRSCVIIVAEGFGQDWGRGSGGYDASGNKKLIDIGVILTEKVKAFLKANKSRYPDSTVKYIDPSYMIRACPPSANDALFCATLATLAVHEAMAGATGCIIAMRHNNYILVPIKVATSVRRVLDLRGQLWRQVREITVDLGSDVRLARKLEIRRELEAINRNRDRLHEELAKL

The target of the assay is ATP-dependent 6-phosphofructokinase (Trypanosoma brucei brucei) (UniProt O15648). Description: qHTS Assay to Find Inhibitors of T. brucei phosphofructokinase: hit validation (AID 492961).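 Also: luminescence reports ADP formed as PFK phosphorylates fructose-6-phosphate with ATP.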 Particulars: T. brucei PFK, ADP-Glo luminescence; series mostly up to 51.4 µM; activity change, negative = inhibition: at the top concentration. Summed up:
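Compounds titrated; %activity normalized to 0x and 1x enzyme controls, curve-fitted. Readout: ADP-Glo luminescence after 45 min room-temperature reaction of 1.25 nM PFK, 0.1 mM ATP, 0.5 mM F6P, pH 8.0.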
Background: qHTS replaces the single test concentration by a dilution series.
In the case of `CCN(CC)CC1CCCCN1CC(=O)N1c2ccccc2C(=O)Nc2cccnc21` (stereo not drawn), the “activity change, negative = inhibition” value was -5.32% (inactive). For the compound `CCN(CC)CCOC(=O)C(c1ccccc1)c1ccccc1`, the “activity change, negative = inhibition” value was 0% (inactive). Next, `Cc1c(NC(=O)c2cccnc2)c(=O)n(-c2ccccc2)n1C`: -4.94% [at 24.3 µM] (inactive); `Cc1cccc(C)c1NC(=O)CC12CCCN1CCC2`: -3.14% (inactive); `CN1CCCN=C1COC(=O)C(O)(c1ccccc1)C1CCCCC1` (stereo not drawn): -1.69% (inactive).

`O=C(NCCCN1CCOCC1)c1ccc(Cl)cc1`: the “activity change, negative = inhibition” value was 0% (inactive). Then `CC(=O)SC[C@@H](Cc1ccccc1)C(=O)NCC(=O)OCc1ccccc1`, with 6.06% [at 24.3 µM] (inactive). Consider `O=C1c2ccccc2C(=O)C1c1ccc(Br)cc1`, for which the “activity change, negative = inhibition” value was 3.15% (inactive). Take `CCOC(=O)c1cccnc1`: the “activity change, negative = inhibition” value is 4.39% (inactive). With `COc1ccccc1OC(=O)Oc1ccccc1OC`, the “activity change, negative = inhibition” value was -2.08% (inactive). Next, `Cc1ccc(S(=O)(=O)NC(=O)NC2CCCCCCC2)cc1`: -5.32% (inactive). For the compound `CCCCCCCCCCC(CO)CCCCCCCC` (stereo not drawn), the “activity change, negative = inhibition” value is -4.59% (inactive). Then `CCOC(=O)[C@H](CCc1ccccc1)N[C@@H](C)C(=O)N1CCC[C@H]1C(=O)O`, with -0.617% (inactive); and `NC(N)=NCCN1CCCCCCC1`, with -12.9% [at 24.3 µM] (inactive).

Take `Nc1ccncc1N`: the “activity change, negative = inhibition” value was -5.09% (inactive).

For `O=c1[nH]cnc2nc[nH]c12`, the “activity change, negative = inhibition” value was 12.1% (inactive). Regarding `Nc1ccc(C(=O)Oc2ccccc2)c(O)c1`, the “activity change, negative = inhibition” value is 6.18% (inactive). Take `NS(=O)(=O)c1ccc(NC(=O)CCC(=O)O)cc1`: the “activity change, negative = inhibition” value was -3.93% (inactive). Next, `OCc1ccc(Cl)cc1Cl`: 0% (inactive); `CC(C)CCOC(=O)c1ccc(N(C)C)cc1`: -3.32% (inactive); `CCCOC(=O)c1ccc(N)cc1`: 0% (inactive).

On to `O=S1(=O)OC(c2ccc(O)cc2)(c2ccc(O)cc2)c2ccccc21`, for which the “activity change, negative = inhibition” value is -5.53% (inactive).

On to `CCCCCCCCCCCCCCCCC(C(=O)O)C(O)(CC(=O)O)C(=O)O` (stereo not drawn), for which the “activity change, negative = inhibition” value is 3.37% (inactive).

Source of the values: PubChem BioAssay (NCATS).
